Dicer inh: inhibitors of Dicer pre-microRNA processing, primary screen, biochemical, cat-ELCCA, chemiluminescence; Endoribonuclease Dicer (Homo sapiens), Q9UPY3; cat-ELCCA pre-miR-21 Dicer processing; stronger effect = higher value; actives 6% (n = 47,000); z-score at 25 µM; in the data active means z-score above about 3, passing the limit was not always enough;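 further: plate controls were vehicle for no effect and no enzyme for full effect; higher signal means more uncleaved substrate so more Dicer inhibition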
Target sequence (Q9UPY3 whole entry, looked up): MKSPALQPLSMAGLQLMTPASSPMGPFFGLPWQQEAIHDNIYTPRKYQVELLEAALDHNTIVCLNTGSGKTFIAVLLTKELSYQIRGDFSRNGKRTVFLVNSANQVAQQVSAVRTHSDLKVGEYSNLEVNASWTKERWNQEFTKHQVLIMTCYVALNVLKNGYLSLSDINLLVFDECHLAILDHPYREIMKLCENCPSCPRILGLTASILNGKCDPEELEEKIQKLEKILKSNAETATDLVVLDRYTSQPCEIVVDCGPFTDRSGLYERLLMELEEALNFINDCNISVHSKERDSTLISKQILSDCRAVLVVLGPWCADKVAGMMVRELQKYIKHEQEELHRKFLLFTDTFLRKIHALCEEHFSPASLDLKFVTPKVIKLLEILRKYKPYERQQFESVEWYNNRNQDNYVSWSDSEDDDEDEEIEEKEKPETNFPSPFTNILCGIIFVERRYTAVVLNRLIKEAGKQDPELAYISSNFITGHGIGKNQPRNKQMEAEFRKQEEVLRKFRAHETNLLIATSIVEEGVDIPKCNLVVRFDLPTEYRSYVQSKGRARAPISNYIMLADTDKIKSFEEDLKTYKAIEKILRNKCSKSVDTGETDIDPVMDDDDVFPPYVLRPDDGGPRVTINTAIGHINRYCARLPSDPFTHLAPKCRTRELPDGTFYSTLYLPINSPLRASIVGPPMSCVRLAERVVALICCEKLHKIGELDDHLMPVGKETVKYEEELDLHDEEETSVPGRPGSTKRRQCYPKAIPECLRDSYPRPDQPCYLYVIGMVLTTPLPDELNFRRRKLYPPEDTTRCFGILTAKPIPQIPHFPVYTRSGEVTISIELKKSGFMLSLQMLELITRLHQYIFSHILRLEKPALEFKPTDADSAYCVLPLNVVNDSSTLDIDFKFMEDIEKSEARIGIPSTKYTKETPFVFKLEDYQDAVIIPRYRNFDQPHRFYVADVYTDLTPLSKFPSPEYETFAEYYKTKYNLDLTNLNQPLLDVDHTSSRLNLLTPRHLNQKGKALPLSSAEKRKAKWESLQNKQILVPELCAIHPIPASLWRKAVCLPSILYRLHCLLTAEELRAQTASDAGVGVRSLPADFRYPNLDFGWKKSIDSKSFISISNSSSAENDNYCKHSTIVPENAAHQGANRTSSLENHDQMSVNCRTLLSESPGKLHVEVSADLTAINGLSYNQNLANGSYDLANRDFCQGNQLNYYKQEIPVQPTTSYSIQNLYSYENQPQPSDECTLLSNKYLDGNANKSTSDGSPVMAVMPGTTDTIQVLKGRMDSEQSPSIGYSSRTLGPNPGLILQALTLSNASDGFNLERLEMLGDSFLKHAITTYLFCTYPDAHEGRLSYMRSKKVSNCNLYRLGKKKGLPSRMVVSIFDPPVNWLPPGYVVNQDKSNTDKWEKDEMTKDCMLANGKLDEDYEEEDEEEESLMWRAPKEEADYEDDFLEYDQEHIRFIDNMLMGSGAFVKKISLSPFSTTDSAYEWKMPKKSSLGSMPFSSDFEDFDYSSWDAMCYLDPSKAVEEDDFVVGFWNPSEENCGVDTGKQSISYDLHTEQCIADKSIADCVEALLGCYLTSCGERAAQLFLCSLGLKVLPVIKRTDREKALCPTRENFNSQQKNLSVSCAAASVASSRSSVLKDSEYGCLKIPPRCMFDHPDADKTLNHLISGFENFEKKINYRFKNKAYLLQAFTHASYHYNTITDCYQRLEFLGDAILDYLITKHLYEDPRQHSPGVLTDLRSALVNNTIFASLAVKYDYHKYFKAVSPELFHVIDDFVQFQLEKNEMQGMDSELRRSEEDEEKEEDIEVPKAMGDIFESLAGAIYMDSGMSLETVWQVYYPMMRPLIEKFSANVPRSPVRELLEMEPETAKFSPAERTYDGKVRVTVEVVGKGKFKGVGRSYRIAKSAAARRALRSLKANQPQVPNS
* = called active by the depositor. Many of the other results were omitted from the sample, so hits are more common in it than they were.

SMILES	Dicer inh
Cc1ccc(C2C3=C(Nc4c2c(=O)n(C)c(=O)n4C)c2ccccc2C3=O)cc1 (stereo not given)	0.93
CC(C)CCNc1nc2c([nH]1)c(=O)n(C)c(=O)n2C	2.9
CCCCc1c(O)nc2sc3ccccc3n2c1=O	0.25
CCc1ccc(CNc2nc3ccccc3n2C)cc1	3.4*
COC(=O)c1sc(SC)c2c1CC(C)(C)C/C2=N/O	-0.85
CC(=O)Nc1ccc(S(=O)(=O)Nc2ccccc2N2CCOCC2)cc1Cl	2.2
Nc1nnc(-c2ccc(O)cc2)s1	-0.21
O=C(CSc1nnnn1-c1ccccc1)N1CCN(S(=O)(=O)c2ccccc2)C1	2.9
CCc1c(C)nc2n(c1=O)C(CS(=O)(=O)c1ccc(C)cc1)CS2 (stereo not given)	-0.72
O=C(NCc1ccc(F)cc1)c1nn2c(C(F)(F)F)cc(-c3ccco3)nc2c1Cl	0.04
Cc1ccc(-c2nnc(-c3ccccc3)o2)cc1	2
COc1ccc(C(=O)/C(Cc2cc(OC)c(OC)c(OC)c2)=C(\C(=O)O)c2ccc3c(c2)OCO3)cc1	-1.3
COc1ccc(C2C(C(=O)OC3CCCC3)=C(C)NC3=C2C(=O)CC(c2ccccc2)C3)cc1OC (stereo not given)	2.4
Cc1ccc(C(=O)c2ccccc2C(=O)O)cc1C	0.06
C=CCNC(=S)NNC(=O)OCC	-2.1
CCCCC(C(=O)O)N1C(=O)C2C3c4ccccc4C(c4ccccc43)C2C1=O (stereo not given)	3.5*
CC(=O)Oc1ccc2occ(C(=O)c3ccc(Cl)cc3)c2c1	5.8
CC1(C)CC(=O)C=C(SCc2ccc(Cl)cc2)S1	4*
CCC1(c2cccc(OC)c2)CCCC/C1=N\O (stereo not given)	-0.12
C=CCN(c1ccccc1C1=N/C(=C\c2ccc(C)cc2)C(=O)O1)S(=O)(=O)c1ccc(Cl)cc1	-0.86
Nc1nc2c(c(=O)[nH]1)C(c1ccc(Cl)cc1)CC(=O)N2 (stereo not given)	-0.94
CN1C(=O)CN(C2CCCCC2)C(=O)c2ccccc21	2.5
Cn1c(N2CCN(c3ccc([N+](=O)[O-])cn3)CC2)cc(=O)n(C)c1=O	0.01
NNC(=O)Cc1csc(-c2cccc(-n3cccc3)c2)n1	-0.26
COC(=O)C1C2C=CC3(CN(c4ccc(OC)cc4)C(=O)C13)O2 (stereo not given)	-0.74
SMILES	Dicer inh
CCN(CC)C(=S)Oc1ccc(Br)cc1C(=O)Nc1ccc(F)cc1F	0.22
Nc1cc(-c2cccc(C(F)(F)F)c2)[nH]n1	-2.3
CCC1(c2cccc(OC(=O)Nc3ccc(OC(F)(F)F)cc3)c2)CCCCN(C)C1=O (stereo not given)	3.8*
O=C1CSc2nc(-c3ccccc3)c(-c3ccccc3)n21	-0.62
C=CCNC(=O)CSc1nccc(-c2sc3scc(C)c3c2C)n1	-0.09
Cc1ccc2sc(C3=NNC(O)(C(F)(F)F)C3)c(C)c2c1 (stereo not given)	-1
CC(C)C[C@H](NC(=O)c1ccc(Cl)cc1Cl)C(=O)O	2.2
Cc1cc(Sc2ncccc2[N+](=O)[O-])c(Cl)cc1Cl	-0.59
Cc1cccc(OCC(O)Cn2c[n+](C)c3ccccc32)c1 (stereo not given)	-1.1
NS(=O)(=O)c1ccc(CNC2CC(=O)N(c3ccc(Br)cc3)C2=O)cc1 (stereo not given)	22
CCOC(=O)/C(C#N)=C/Nc1[nH]ncc1C(=O)OCC	-3.3
CN1CCc2c(sc(N)c2C(=O)OC(C)(C)C)C1	1.5
O=C(c1ccncc1)N(c1cc2sc(=O)oc2c2ccccc12)S(=O)(=O)c1cccs1	-5.5
Cc1ccc(N2C(=O)C3ON(c4ccccc4)C(c4ccncc4)C3C2=O)cc1C (stereo not given)	0.59
CCOC(=O)c1ccc(-n2nnc(/C=C/C=C/N3CCN(C)CC3)n2)cc1	-0.18
CC(C)(C)c1ccc(OC(=O)c2ccco2)cc1	0.7
COc1ccccc1NC(=O)Nc1c(-c2ccccc2Cl)noc1C	0.22
CCc1ccc(CNCc2ccc3c(c2)OCO3)cc1	1.6
CSc1ccc(CN2CCN(S(=O)(=O)c3ccc4ccccc4c3)CC2)cc1	3.4*
CC(C)c1ccc(NC(=S)NNC(=O)NC(=O)c2csc([N+](=O)[O-])c2)cc1	4.7*
Cc1ccc(S(=O)(=O)NC2C(C)(C)C3CC[C@]2(C)C3)cc1 (stereo not given in full)	1.5
O=C(O)CCCCCN1C(=O)CCCC1=O	-0.03
COC(=O)c1ccc(Nc2nc(=O)c3cccnc3s2)cc1	0.42
COC(=O)c1c(C)oc(C)c1S(=O)(=O)NCc1csc2ccc(Cl)cc12	2.2
CCOC(=O)N/N=C(\C)c1cc(C(F)(F)F)cc(C(F)(F)F)c1	-0.66
SMILES	Dicer inh
COc1ccc(C2=NN3C(C2)c2cc(Cl)ccc2OC3c2ccncc2)cc1 (stereo not given)	9.1*
CC1CCCCC1N1CN=C(Nc2nc3ccccc3o2)NC1 (stereo not given)	0.8
CCOC(=O)N1CCC(N2CCN(S(=O)(=O)c3ccc(OC)cc3)CC2)CC1	0.1
O=C1CC(c2cccs2)CC(O)=C1C=Nc1ccccc1Cl (stereo not given)	-1.1
COc1cc(C=Nc2ccc(N3N=C(C)CC3=O)cc2)ccc1O	-6.6
CCC(C)[C@H](N)c1nnc(SCc2cccc(Cl)c2)o1 (stereo not given in full)	-1.1
O=C(Cn1nc(C(F)(F)F)c2c1CCCC2)N1CCCc2ccccc21	0.09
COc1ccc(Cl)cc1N1C(=O)C2C(c3ccccc3)OC3(C(=O)c4ccccc4C3=O)C2C1=O (stereo not given)	4.1*
O=C1OC(c2ccccc2)(c2ccccc2)c2ccccc21	-0.69
S=c1[nH]nc(NCCc2ccc(Cl)cc2)s1	3.3*
Cc1ccc(CN2C(=O)C(O)(CC(=O)c3ccc(C)o3)c3cc(Cl)ccc32)cc1 (stereo not given)	3.7*
COC(=O)c1csc(S(=O)(=O)NC2CCCCNC2=O)c1OC (stereo not given)	4*
CS(=O)(=O)c1sc(Cl)c(-c2ccc(Cl)cc2)c1C#N	-8
Cc1cccc2[nH]c(SCc3ccccc3F)nc12	0.69
COc1ccc(C(=O)CSc2nc(C)cc(C)n2)cc1C	-0.42
COC(=O)C1=NOC2C(=O)N(c3ccc(C)cc3)C(=O)C12 (stereo not given)	3.6*
CC(C)=NN(C)c1ncccc1[N+](=O)[O-]	-0.94
O=c1cc(CSc2nc3ccccc3s2)[nH]c2[nH]n(-c3ccccc3)c(=O)c12	0.06

Assay outcomes from PubChem.
